From the supplement of paper PMC10849652
Targets with a hit are over-represented here; the source holds about 7,900 in all. About 0.6% of all pairs of compound and target were hits.

Compound: C1=CC=C(C=C1)C2=NC(=C(N2)C3=CC=NC=C3)C4=CC(=C(C=C4)Cl)O
Test: log2 fold change, soluble protein after heating vs DMSO (PISA); higher = thermal stabilisation; K562 cells, 10 uM, 30 min; active = over 0.2 and 3.5 SD of the protein, either way, in both replicates (recomputed)
Outline: (§1)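 Aliquots of K562 cells (2×10^6 cells/mL) treated with 10 μM compound for 30 min were heated for 3 min over 48°C-58°C. After pooling and extraction in PBS with 0.5% NP-40 at 4°C, soluble protein from a 21,000xg, 90 min spin was quantified by TMTpro 16plex LC-MS/MS with channel sums equalised. Thermal stability is expressed against control samples, from duplicates, as a log2 fold change.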

Sequence of UniProt O75607 (O75607 whole entry, looked up): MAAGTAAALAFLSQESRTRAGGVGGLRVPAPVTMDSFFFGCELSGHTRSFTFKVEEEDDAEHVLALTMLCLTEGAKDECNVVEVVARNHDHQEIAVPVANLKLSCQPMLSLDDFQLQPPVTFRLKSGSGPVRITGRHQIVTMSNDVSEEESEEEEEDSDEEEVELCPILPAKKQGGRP
Sequence of UniProt O15460 (O15460 whole entry, looked up): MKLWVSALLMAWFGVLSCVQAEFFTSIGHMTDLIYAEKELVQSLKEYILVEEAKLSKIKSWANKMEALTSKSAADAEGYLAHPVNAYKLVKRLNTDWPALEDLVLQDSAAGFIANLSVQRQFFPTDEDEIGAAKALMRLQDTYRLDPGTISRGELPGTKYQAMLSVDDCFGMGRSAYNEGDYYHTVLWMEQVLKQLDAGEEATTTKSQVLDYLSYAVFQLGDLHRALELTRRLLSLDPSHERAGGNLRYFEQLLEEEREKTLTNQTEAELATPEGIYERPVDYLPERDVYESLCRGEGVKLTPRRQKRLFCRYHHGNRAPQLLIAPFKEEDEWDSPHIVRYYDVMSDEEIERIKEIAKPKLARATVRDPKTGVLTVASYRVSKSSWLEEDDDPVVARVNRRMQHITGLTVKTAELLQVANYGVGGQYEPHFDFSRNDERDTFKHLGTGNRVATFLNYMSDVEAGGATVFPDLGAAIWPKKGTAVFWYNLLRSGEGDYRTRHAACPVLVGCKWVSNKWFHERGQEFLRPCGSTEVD
Sequence of UniProt Q86TA1 (Q86TA1 whole entry, looked up): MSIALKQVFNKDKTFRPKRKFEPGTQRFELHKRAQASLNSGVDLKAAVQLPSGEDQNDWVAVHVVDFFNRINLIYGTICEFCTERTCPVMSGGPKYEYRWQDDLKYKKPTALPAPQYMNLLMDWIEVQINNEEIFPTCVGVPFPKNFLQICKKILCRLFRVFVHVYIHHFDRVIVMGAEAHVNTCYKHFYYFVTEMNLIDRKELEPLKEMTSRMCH
Sequence of UniProt Q8N573 (Q8N573 whole entry, looked up): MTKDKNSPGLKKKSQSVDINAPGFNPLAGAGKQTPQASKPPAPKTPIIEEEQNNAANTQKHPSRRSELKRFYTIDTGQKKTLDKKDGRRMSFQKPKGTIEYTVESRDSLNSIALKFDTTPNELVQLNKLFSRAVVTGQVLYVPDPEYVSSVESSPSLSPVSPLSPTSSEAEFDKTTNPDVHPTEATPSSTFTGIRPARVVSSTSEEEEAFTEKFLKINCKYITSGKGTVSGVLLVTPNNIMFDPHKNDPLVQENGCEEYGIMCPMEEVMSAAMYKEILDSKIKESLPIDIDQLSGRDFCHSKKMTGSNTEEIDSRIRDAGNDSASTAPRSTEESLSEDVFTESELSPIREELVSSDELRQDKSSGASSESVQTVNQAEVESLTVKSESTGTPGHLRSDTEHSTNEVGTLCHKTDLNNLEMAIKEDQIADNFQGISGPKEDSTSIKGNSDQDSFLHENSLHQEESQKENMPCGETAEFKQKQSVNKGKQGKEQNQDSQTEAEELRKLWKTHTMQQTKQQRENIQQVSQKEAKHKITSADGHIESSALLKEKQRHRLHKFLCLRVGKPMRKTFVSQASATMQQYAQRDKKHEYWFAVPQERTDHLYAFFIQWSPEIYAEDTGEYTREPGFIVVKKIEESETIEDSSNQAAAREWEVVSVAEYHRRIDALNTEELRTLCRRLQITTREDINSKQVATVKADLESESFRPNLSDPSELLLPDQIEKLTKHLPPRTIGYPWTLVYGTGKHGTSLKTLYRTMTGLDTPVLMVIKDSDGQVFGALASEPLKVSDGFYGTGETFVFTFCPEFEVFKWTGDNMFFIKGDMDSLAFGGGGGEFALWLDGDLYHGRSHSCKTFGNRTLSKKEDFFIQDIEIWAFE
Sequence of UniProt Q9H6N6 (Q9H6N6 whole entry, looked up): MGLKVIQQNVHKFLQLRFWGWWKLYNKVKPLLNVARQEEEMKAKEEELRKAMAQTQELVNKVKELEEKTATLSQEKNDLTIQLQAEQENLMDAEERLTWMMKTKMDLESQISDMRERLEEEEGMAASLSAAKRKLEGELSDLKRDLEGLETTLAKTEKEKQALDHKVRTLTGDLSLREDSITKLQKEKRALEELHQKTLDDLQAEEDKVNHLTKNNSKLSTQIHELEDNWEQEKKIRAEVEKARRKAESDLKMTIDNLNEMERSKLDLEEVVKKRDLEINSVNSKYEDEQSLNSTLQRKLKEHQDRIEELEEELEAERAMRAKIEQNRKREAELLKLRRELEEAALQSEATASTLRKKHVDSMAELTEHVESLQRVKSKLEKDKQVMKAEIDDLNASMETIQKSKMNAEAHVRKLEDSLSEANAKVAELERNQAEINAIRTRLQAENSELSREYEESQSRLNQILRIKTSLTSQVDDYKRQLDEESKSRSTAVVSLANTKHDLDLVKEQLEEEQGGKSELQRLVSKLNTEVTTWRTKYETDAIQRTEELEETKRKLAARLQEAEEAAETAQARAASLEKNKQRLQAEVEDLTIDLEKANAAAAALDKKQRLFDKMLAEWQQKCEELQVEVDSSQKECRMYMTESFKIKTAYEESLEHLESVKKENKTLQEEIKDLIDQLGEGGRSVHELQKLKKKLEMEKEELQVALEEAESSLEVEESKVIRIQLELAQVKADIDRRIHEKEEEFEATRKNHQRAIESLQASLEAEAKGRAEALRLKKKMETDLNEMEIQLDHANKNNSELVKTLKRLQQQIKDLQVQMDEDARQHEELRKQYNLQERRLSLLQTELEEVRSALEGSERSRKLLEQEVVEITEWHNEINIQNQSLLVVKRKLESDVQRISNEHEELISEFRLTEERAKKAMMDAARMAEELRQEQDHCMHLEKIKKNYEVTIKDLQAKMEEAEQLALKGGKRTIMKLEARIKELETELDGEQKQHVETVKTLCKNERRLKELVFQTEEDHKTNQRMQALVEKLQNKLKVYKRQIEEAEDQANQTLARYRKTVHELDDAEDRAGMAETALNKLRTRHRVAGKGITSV
Sequence of UniProt Q69YL0 (Q69YL0 whole entry, looked up): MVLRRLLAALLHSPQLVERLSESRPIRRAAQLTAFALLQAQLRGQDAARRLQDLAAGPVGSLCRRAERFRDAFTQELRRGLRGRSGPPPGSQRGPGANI
Sequence of UniProt P53370 (P53370 whole entry, looked up): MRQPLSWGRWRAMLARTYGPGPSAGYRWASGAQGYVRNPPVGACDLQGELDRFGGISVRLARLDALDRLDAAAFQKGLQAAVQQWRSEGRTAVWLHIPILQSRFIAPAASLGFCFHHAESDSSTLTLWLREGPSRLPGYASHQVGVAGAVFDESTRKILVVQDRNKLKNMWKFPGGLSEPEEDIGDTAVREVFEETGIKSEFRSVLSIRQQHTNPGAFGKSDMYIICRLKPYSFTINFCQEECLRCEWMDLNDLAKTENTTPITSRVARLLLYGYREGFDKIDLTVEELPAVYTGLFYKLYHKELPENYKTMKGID
Sequence of UniProt P0C024 (P0C024 whole entry, looked up): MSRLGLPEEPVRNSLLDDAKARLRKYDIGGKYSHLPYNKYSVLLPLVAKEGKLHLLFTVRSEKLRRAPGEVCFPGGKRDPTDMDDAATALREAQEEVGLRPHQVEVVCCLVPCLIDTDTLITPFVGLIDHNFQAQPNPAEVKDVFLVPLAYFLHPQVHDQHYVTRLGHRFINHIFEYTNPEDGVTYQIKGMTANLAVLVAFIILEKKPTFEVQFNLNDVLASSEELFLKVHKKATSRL
Sequence of UniProt Q9UHC9 (Q9UHC9 whole entry, looked up): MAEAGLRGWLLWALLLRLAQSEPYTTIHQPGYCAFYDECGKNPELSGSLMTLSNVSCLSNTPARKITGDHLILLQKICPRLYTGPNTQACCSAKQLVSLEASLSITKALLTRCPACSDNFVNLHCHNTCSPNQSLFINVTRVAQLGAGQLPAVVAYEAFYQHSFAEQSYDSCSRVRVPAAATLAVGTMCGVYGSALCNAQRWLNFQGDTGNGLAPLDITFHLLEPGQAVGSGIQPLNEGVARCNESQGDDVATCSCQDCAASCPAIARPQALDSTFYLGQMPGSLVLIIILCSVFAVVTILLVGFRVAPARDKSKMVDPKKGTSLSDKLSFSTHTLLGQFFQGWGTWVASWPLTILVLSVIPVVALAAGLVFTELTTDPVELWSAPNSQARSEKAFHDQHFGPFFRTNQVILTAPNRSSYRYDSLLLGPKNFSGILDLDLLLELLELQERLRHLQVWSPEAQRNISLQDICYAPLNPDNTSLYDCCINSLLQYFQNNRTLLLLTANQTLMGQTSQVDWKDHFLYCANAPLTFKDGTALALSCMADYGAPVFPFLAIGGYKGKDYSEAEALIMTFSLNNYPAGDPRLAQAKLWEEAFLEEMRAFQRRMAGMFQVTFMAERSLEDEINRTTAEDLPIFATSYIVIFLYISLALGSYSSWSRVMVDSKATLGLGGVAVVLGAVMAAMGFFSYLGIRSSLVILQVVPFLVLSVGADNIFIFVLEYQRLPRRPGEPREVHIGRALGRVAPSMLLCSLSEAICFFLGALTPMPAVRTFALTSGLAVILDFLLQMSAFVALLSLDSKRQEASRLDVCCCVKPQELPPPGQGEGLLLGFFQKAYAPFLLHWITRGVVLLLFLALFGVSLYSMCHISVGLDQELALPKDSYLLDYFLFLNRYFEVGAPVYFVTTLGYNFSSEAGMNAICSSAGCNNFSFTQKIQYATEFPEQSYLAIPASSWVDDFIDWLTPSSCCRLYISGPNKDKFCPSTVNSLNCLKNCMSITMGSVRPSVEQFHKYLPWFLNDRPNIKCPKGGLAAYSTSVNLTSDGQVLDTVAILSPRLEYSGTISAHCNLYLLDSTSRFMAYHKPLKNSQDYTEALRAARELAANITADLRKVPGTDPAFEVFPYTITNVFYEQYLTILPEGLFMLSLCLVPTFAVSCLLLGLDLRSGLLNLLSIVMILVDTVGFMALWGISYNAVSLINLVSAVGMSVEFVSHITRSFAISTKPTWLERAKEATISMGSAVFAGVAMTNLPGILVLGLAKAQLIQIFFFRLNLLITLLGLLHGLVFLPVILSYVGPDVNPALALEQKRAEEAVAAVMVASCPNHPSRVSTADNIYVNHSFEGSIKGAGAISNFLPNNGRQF

Target | log2 fold change
OAF (UniProt Q86UD1) | -0.174 (inactive)
MXRA7 isoform 3 (UniProt P84157) | -0.08 (inactive)
PAFAH2 (UniProt Q99487) | -0.008 (inactive)
MOB2 isoform 3 (UniProt Q70IA6) | 0.025 (inactive)
NCOA5 (UniProt Q9HCD5) | -0.094 (inactive)
OVCA2 (UniProt Q8WZ82) | -0.044 (inactive)
MYSM1 (UniProt Q5VVJ2) | 0.37 (inactive)
NA, A0A1W2PSA9 | -0.008 (inactive)
MYLK (UniProt Q15746) | 0.291 (inactive)
NUDT7 (UniProt P0C024) | -0.118 (inactive)
NA (UniProt J3KR12) | 0.075 (inactive)
OXR1 isoform 2 (UniProt Q8N573) | -0.056 (inactive)
NUDT6 (UniProt P53370) | -0.12 (inactive)
MTHFD1, A0A384N5Y3 | 0.036 (inactive)
P4HA2 (UniProt O15460) | -0.02 (inactive)
MON1A (UniProt Q86VX9) | -0.017 (inactive)
NFYB (UniProt P25208) | -0.036 (inactive)
MPHOSPH8 isoform 2 (UniProt Q99549) | -0.055 (inactive)
NOS1AP (UniProt O75052) | -0.248 (inactive)
NPM3 (UniProt O75607) | -0.025 (inactive)
NCBP2AS2 (UniProt Q69YL0) | -0.029 (inactive)
NA, A0A2R8Y3M9 | -0.072 (inactive)

Compound: C1=CC=C2C(=C1)C3=NNC4=CC=CC(=C43)C2=O
Test: as above
Outline: as §1

Target | log2 fold change
MOB3B (UniProt Q86TA1) | -0.092 (inactive)
NIPSNAP3B (UniProt Q9BS92) | 0.007 (inactive)
NIPSNAP2 (UniProt C9J7B1) | -0.138 (inactive)
PAFAH2 (UniProt Q99487) | 0.011 (inactive)
MRM2 (UniProt Q9UI43) | 0.121 (inactive)
OVCA2 (UniProt Q8WZ82) | -0.131 (inactive)
NAP1L1 (UniProt B7Z9C2) | -0.178 (inactive)
NA, A0A494C071 | -0.018 (inactive)
NA, A0A1W2PSA9 | -0.104 (inactive)
OXR1 isoform 2 (UniProt Q8N573) | 0.068 (inactive)
MLH1 (UniProt P40692) | 0.053 (inactive)
MTHFD1, A0A384N5Y3 | 0.01 (inactive)
MYH16 (UniProt Q9H6N6) | 0.044 (inactive)
NFYB (UniProt P25208) | -0.045 (inactive)
MPHOSPH8 isoform 2 (UniProt Q99549) | -0.086 (inactive)
ORC3 (UniProt Q9UBD5) | 0.105 (inactive)
NPM3 (UniProt O75607) | -0.022 (inactive)
NCBP2AS2 (UniProt Q69YL0) | 0.148 (inactive)
NA, A0A2R8Y3M9 | -0.137 (inactive)
MITF (UniProt O75030) | 0.047 (inactive)
NPC1L1 (UniProt Q9UHC9) | -0.02 (inactive)

Compound: C1CCN(C1)C(=O)NC2=CC=CC(=C2)NC3=NC=C(C(=N3)NCCC4=CN=CN4)Br
Test: as above
Outline: as §1

Target | log2 fold change
MOB3B (UniProt Q86TA1) | -0.186 (inactive)
NIPSNAP3B (UniProt Q9BS92) | 0.008 (inactive)
PAFAH2 (UniProt Q99487) | -0.017 (inactive)
MOB2 isoform 3 (UniProt Q70IA6) | 0.135 (inactive)
MRM2 (UniProt Q9UI43) | -0.017 (inactive)
NA, A0A494C071 | 0.136 (inactive)
NA, A0A1W2PSA9 | 0.101 (inactive)
MYLK (UniProt Q15746) | 0.008 (inactive)
NUDT7 (UniProt P0C024) | 0.158 (inactive)
OXR1 isoform 2 (UniProt Q8N573) | 0.02 (inactive)
MLH1 (UniProt P40692) | -0.165 (inactive)
NUDT6 (UniProt P53370) | 0.121 (inactive)
MTHFD1, A0A384N5Y3 | -0.004 (inactive)
P4HA2 (UniProt O15460) | -0.016 (inactive)
MYH16 (UniProt Q9H6N6) | -0.089 (inactive)
MON1A (UniProt Q86VX9) | 0 (inactive)
NFYB (UniProt P25208) | 0.01 (inactive)
MPHOSPH8 isoform 2 (UniProt Q99549) | -0.02 (inactive)
NOS1AP (UniProt O75052) | -0.208 (inactive)
NPM3 (UniProt O75607) | -0.054 (inactive)
NCBP2AS2 (UniProt Q69YL0) | 0.048 (inactive)
MSANTD2 (UniProt Q6P1R3) | -0.081 (inactive)
NPC1L1 (UniProt Q9UHC9) | 0 (inactive)

Compound: C1CN(CCC1(CC2=CC=C(C=C2)Cl)N)C3=NC=NC4=C3C=CN4
Test: as above
Outline: as §1

Target | log2 fold change
MOB3B (UniProt Q86TA1) | 0.059 (inactive)
NIPSNAP3B (UniProt Q9BS92) | 0.051 (inactive)
PAFAH2 (UniProt Q99487) | 0.08 (inactive)
MOB2 isoform 3 (UniProt Q70IA6) | -0.22 (inactive)
MRM2 (UniProt Q9UI43) | -0.002 (inactive)
NA, A0A494C071 | 0.114 (inactive)
NA, A0A1W2PSA9 | -0.086 (inactive)
MYLK (UniProt Q15746) | -0.066 (inactive)
NUDT7 (UniProt P0C024) | -0.024 (inactive)
OXR1 isoform 2 (UniProt Q8N573) | -0.022 (inactive)
MLH1 (UniProt P40692) | 0.039 (inactive)
NUDT6 (UniProt P53370) | 0.35 (inactive)
MTHFD1, A0A384N5Y3 | 0.033 (inactive)
P4HA2 (UniProt O15460) | -0.035 (inactive)
MYH16 (UniProt Q9H6N6) | -0.082 (inactive)
MON1A (UniProt Q86VX9) | 0.135 (inactive)
NFYB (UniProt P25208) | -0.069 (inactive)
MPHOSPH8 isoform 2 (UniProt Q99549) | -0.065 (inactive)
NOS1AP (UniProt O75052) | 1.09 (active)
NPM3 (UniProt O75607) | -0.087 (inactive)
NCBP2AS2 (UniProt Q69YL0) | 0.113 (inactive)
MSANTD2 (UniProt Q6P1R3) | -0.052 (inactive)
NPC1L1 (UniProt Q9UHC9) | -0.033 (inactive)
